Inconclusive results are not listed. Active and inactive are the calls of the source. Unless noted, calls follow the shape of the dose curve; as a rule, active = well fitted curve in either direction with a large enough effect (not every such curve was filed as active); inconclusive = small, poorly fitted or top-dose-only effect, or another doubt; inactive = flat fitted curve, though single readings scatter.
Assays:
[1] = biological target: Lysosomal acid glucosylceramidase (Homo sapiens) (UniProt P04062); assay: Glucocerebrosidase-p2 (AID 348; in the data active = potency below about 10 µM; also: potency is read from the fitted curve at half-maximal effect); conditions: purified GBA, blue fluorogenic substrate, 40 min
Lysosomal acid glucosylceramidase (Homo sapiens), sequence (P04062 whole entry, looked up): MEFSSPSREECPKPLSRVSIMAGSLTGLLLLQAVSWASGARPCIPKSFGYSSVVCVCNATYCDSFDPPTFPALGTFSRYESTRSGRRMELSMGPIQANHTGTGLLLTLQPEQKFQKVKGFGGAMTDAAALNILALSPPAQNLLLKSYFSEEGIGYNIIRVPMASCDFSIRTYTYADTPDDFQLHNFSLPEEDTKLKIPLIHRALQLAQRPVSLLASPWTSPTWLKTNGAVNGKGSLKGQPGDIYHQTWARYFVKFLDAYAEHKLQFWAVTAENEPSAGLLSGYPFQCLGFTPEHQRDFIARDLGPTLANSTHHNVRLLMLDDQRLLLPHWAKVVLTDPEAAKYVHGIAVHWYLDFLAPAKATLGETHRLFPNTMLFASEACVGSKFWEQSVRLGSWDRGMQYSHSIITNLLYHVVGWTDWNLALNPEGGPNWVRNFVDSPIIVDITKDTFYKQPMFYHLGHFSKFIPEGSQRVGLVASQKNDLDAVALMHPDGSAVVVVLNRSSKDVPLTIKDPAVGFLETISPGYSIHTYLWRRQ
In short: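 Compounds titrated from 0.6 nM upwards against 0.2 nM enzyme in pH 5.9 citric acid/KH2PO4, taurocholate, tween-20; blue fluorogenic substrate 80 uM, 40 min room temperature, stopped and read Ex 365/Em 440 for AC50.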

[2] = AP1 Signaling Pathway (AID 357); conditions: ME-180 AP-1-bla reporter, EGF-induced, beta-lactamase ratio, 5 h; at 7.69 µM (top of the series) unless noted;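 also: ME-180 reporter cells stimulated with EGF at its EC50 level; % is scaled to controls: 0 for no effect and ±100 for the full control effect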
In short: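 In this screen, ME-180 cells in Opti-MEM with 0.5% dialyzed FBS received EC50 EGF and compound titrations for 5 h. AP-1 reporter beta-lactamase was detected via CCF4 ratio, giving AC50 for positive and negative modulators.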

[3] = NFAT Signaling Pathway (AID 444); conditions: Jurkat NFAT-bla M1, carbachol, beta-lactamase ratio, 5 h; at 7.69 µM (top of the series) unless noted;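 also: carbachol stimulus at about its EC50 of 1 µM final; % is scaled to controls: 0 for no effect and ±100 for the full control effect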
In short: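 Jurkat cells carrying an NFAT-driven β-lactamase reporter and co-transfected muscarinic M1 receptor were treated with compound plus carbachol (1 uM final, an EC50 level) for 5 h at 37 °C. CCF4 loading followed for 1 h at RT; 460/530 nm ratio gave %activity.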

[4] = Stat Signaling Pathway (AID 446); conditions: ME-180 SIE beta-lactamase reporter, IL-6 stimulated, 5 h; at 7.69 µM (top of the series) unless noted;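 also: ME-180 cervical cancer cells given 40 pM IL-6 alongside compound; SIE-controlled beta-lactamase reporter measured as 460/530 nm FRET emission ratio; % is scaled to controls: 0 for no effect and ±100 for the full control effect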
In short: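 ME-180 SIE-bla cells; overnight plating; cpd + IL-6 40 pM, 5 h, 37 C; LiveBLAzer 2.5 h RT; 460/530 nm emission ratio. Normalized to 300 pM IL-6 and 125 nM JAK inhibitor controls.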

[5] = biological target: Glucocorticoid receptor (Homo sapiens) (UniProt P04150); assay: GR-GFP Redistribution (AID 450;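 active = compounds whose dose series gives a full or clear partial fitted curve of increased nuclear translocation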; also: potency is read from the fitted curve at half-maximal effect); conditions: U2OS GR-GFP nuclear translocation, laser cytometry, 2 h
Glucocorticoid receptor (Homo sapiens), sequence (P04150 whole entry, looked up, the tested form may be a part): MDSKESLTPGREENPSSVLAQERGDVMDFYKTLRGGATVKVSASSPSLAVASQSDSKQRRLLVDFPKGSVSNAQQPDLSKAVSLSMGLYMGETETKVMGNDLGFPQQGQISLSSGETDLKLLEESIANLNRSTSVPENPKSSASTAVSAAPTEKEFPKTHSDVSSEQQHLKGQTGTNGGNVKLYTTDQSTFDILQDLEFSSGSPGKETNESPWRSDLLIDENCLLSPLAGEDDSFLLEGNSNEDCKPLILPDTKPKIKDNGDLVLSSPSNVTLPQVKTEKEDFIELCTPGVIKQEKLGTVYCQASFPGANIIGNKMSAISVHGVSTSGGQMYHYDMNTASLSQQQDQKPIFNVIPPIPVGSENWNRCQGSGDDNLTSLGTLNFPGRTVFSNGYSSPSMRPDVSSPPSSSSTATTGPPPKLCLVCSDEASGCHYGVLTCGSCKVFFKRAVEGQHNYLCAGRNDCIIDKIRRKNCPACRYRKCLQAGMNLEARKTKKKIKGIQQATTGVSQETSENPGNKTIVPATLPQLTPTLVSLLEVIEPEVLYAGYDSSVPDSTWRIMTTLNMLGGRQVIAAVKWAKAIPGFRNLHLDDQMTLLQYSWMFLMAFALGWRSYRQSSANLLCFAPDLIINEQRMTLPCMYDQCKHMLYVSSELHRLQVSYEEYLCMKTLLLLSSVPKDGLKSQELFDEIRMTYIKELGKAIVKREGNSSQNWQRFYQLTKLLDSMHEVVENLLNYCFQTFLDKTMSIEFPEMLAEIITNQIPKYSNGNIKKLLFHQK

[6] = biological target: Glucocorticoid receptor (Homo sapiens) (UniProt P04150); assay: GR-EFC Redistribution (AID 451; calls by dose curve; also: potency is read from the fitted curve at half-maximal effect); conditions: CHO-K1 GR-EFC translocation, beta-gal luminescence, 2 h
In short: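 CHO-K1 cells stably expressing nuclear-localized β-gal enzyme acceptor and GR fused C-terminally to the enzyme donor fragment; ligand-driven nuclear translocation restores β-gal by complementation. Compounds titrated up to 46 uM final, 2 h at 37 °C; luminescence read.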

[7] = biological target: Mitogen-activated protein kinase 10 (Mus musculus) (UniProt Q61831); assay: JNK3 AlphaScreen Assay (AID 530); conditions: JNK3 lysate, c-Jun phosphorylation; series mostly up to 11.4 µM;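 also: kinase came from lysate of stimulated human HepG2 cells; signal reports phosphorylation of biotinylated GST-cJun 1-79 at Ser73 with 10 µM ATP; % is scaled to controls: 0 for no effect and ±100 for the full control effect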
In short: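 JNK3 came from HepG2 lysates pre-activated with IL-1beta and TNF-alpha and phosphorylated biotinylated GST-cJun (1-79) at 10 uM ATP, pH 7.6, room temperature. Compounds were titrated. AlphaScreen signal used anti-phospho-cJun (Ser73) antibody.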

[8] = biological target: 3',5'-cyclic-AMP phosphodiesterase 4B (Homo sapiens) (UniProt Q07343); assay: qHTS Assay for Inhibitors of PDE-IV (AID 607; active = well fitted activation curve with a large enough effect in the main read-out, with a control signal flat, not every such curve was filed as active; also: % of control where 0% means no effect); conditions: HEK293 ACTOne CNG channel cells, membrane potential fluorescence; series mostly up to 22.9 µM
3',5'-cyclic-AMP phosphodiesterase 4B (Homo sapiens), sequence (Q07343 whole entry, looked up): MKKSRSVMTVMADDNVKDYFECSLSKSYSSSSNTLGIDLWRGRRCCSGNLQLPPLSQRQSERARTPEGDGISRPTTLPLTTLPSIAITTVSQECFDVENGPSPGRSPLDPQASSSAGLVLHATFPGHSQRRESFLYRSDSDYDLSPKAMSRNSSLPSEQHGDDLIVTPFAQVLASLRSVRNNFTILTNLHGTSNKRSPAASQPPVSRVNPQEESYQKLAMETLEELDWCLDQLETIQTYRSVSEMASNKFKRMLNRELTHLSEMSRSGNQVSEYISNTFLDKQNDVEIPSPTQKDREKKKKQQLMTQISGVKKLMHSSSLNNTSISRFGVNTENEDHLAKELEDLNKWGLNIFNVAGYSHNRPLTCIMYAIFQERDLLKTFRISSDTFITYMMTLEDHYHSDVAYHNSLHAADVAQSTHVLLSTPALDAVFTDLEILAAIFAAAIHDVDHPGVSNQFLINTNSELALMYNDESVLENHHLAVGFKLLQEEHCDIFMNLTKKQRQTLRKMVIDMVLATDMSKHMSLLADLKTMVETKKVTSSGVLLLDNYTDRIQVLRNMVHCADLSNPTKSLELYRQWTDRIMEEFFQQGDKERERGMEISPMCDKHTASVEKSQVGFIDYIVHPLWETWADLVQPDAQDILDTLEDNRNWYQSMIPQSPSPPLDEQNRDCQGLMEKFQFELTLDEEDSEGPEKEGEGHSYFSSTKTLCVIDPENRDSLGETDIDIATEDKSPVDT
In short: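 ACTOne HEK293 cells carry a modified cAMP-gated CNG channel and express endogenous PDE4; plated 1000 cells/well, compounds up to 22.9 uM final. Membrane-potential dye fluorescence (ex 535/em 590) was read; parental cells received 10 uM forskolin + 100 uM RO 20-1724.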

Clc1ccc(CSc2ncnc3c2ncn3[C@@H]2CCCCO2)cc1
inactive: Potency [1] > 11.4 µM | activity change, negative = inhibition [2] -8.23% | activity change, negative = inhibition [3] 12.9% | activity, negative = inhibition [4] -14.7% | Potency [5] > 46 µM | Potency [6] > 9.22 µM | Potency [7] | Potency [8]

O=C(O)C(=Cc1ccnc2ccccc12)C(=O)O
inactive: Potency [1] > 11.4 µM | activity change, negative = inhibition [2] -3.98% | activity change, negative = inhibition [3] 24.2% | activity, negative = inhibition [4] 9.09% | Potency [5] > 46 µM | Potency [6] > 9.22 µM | Potency [7] | Potency [8]

CCCc1cc(COC)c(C#N)c(=O)[nH]1
inactive: Potency [1] > 11.4 µM | activity change, negative = inhibition [2] 1.77% | activity change, negative = inhibition [3] -2.55% | activity, negative = inhibition [4] 3.43% | Potency [5] > 46 µM | Potency [6] > 9.22 µM | Potency [7] | Potency [8]

N[C@@H](CSC1(c2ccc(Cl)cc2)c2ccccc2-c2ccccc21)C(=O)O
inactive: Potency [1] > 11.4 µM | activity change, negative = inhibition [2] -8.46% | activity change, negative = inhibition [3] 10.1% | activity, negative = inhibition [4] -2.38% | Potency [5] > 46 µM | Potency [6] > 9.22 µM | Potency [7] | Potency [8]

CC(C)C[C@H](N)C(=O)O
inactive: Potency [1] > 11.4 µM | activity change, negative = inhibition [2] 10.7% | activity change, negative = inhibition [3] 1.77% | activity, negative = inhibition [4] 5.12% | Potency [5] > 46 µM | Potency [6] > 9.22 µM | Potency [7] | Potency [8]

CN1CCN(c2ccc3nc(-c4ccc5nc(-c6ccc(O)cc6)[nH]c5c4)[nH]c3c2)CC1
inactive: Potency [1] > 11.4 µM | activity change, negative = inhibition [2] -22.4% | activity change, negative = inhibition [3] -8.32% | activity, negative = inhibition [4] 23.8% | Potency [5] > 46 µM | Potency [6] > 9.22 µM | Potency [7] | Potency [8]

CSCC[C@@H](C(=O)O)N(C)C
inactive: Potency [1] > 11.4 µM | activity change, negative = inhibition [2] 3.21% | activity change, negative = inhibition [3] 7.85% | activity, negative = inhibition [4] 2.15% | Potency [5] > 46 µM | Potency [6] > 9.22 µM | Potency [7] | Potency [8]

OC1(C(O)(c2ccc(-c3ccccc3)cc2)c2ccc(-c3ccccc3)cc2)CCCCC1
inactive: Potency [1] > 11.4 µM | activity change, negative = inhibition [2] 7.3% | activity change, negative = inhibition [3] 2.32% | activity, negative = inhibition [4] 1.1% | Potency [5] > 46 µM | Potency [6] > 9.22 µM | Potency [7] | Potency [8]

CC(C)Oc1cc(O)c2c(c1)OCC=C2CCC(=O)O
inactive: Potency [1] > 11.4 µM | activity change, negative = inhibition [2] 0.742% | activity change, negative = inhibition [3] -2.86% | activity, negative = inhibition [4] 0.331% | Potency [5] > 46 µM | Potency [6] > 9.22 µM | Potency [7] | Potency [8]

c1cncc(CSc2ncnc3nc[nH]c23)c1
inactive: Potency [1] > 11.4 µM | activity change, negative = inhibition [2] -2.25% | activity change, negative = inhibition [3] 19.6% | activity, negative = inhibition [4] 8.79% | Potency [5] > 46 µM | Potency [6] > 9.22 µM | Potency [7] | Potency [8]

O=C(O)/C=C\C=C/c1ccc2c(c1)OCO2
inactive: Potency [1] > 11.4 µM | activity change, negative = inhibition [2] 6.54% | activity change, negative = inhibition [3] 5.9% | activity, negative = inhibition [4] 1.24% | Potency [5] > 46 µM | Potency [6] > 9.22 µM | Potency [7] | Potency [8]

c1ccc(B2OC[C@@H]3OB(c4ccccc4)O[C@H]([C@@H]4COB(c5ccccc5)O4)[C@@H]3O2)cc1
inactive: Potency [1] > 11.4 µM | activity change, negative = inhibition [2] -8.96% | activity change, negative = inhibition [3] 19.9% | activity, negative = inhibition [4] -6.35% | Potency [5] > 46 µM | Potency [6] > 9.22 µM | Potency [7] | Potency [8]

O=C1C(=O)c2ccccc2C(O)=C1Cc1ccccc1
inactive: Potency [1] > 11.4 µM | activity change, negative = inhibition [2] -5.11% | activity change, negative = inhibition [3] 4.13% | activity, negative = inhibition [4] -11.8% | Potency [5] > 46 µM | Potency [6] > 9.22 µM | Potency [7] | Potency [8]

CN(C)c1ccc2nc3c(C(=O)O)cc(=O)c(O)c-3oc2c1
inactive: Potency [1] > 11.4 µM | activity change, negative = inhibition [2] -7.19% | activity change, negative = inhibition [3] 4.18% | activity, negative = inhibition [4] -14.8% | Potency [5] > 46 µM | Potency [6] > 9.22 µM | Potency [7] | Potency [8]

N#CCCn1c(=O)c(-c2ccccc2)nc2cnc(Oc3ccccc3)nc21
inactive: Potency [1] > 11.4 µM | activity change, negative = inhibition [2] -22.6% | activity change, negative = inhibition [3] -4.58% | activity, negative = inhibition [4] 2.8% | Potency [5] > 9.22 µM | Potency [6] > 46 µM | Potency [7] | Potency [8]

CC(=O)CSCc1ccccn1
inactive: Potency [1] > 11.4 µM | activity change, negative = inhibition [2] 4.51% | activity change, negative = inhibition [3] -1.92% | activity, negative = inhibition [4] -2.34% | Potency [5] > 46 µM | Potency [6] > 9.22 µM | Potency [7] | Potency [8]

O=C(O)CCNCC(=O)O
inactive: Potency [1] > 11.4 µM | activity change, negative = inhibition [2] 2.01% | activity change, negative = inhibition [3] 0.769% | activity, negative = inhibition [4] -2.35% | Potency [5] > 46 µM | Potency [6] > 9.22 µM | Potency [7] | Potency [8]
